# Tgondii IFNg: T. gondii growth inhibition with IFN-gamma, primary screen, cell-based; hit rate 3.8% among 69,000; activity change, negative = inhibition, % (concentration not given with the values); Toxoplasma gondii growth in IFN-gamma-treated host cells; hits give low values; in the data active = activity change below about -70%, passing the limit was not always enough;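 note: host cells are HeLa cells infected with Toxoplasma gondii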
# Hits are given with their value; n = inactive; ! = not confirmed by another sample. Only a selection was taken, and hits are over-represented in it overall.
SMILES,Tgondii IFNg
CCOc1ccccc1-c1nc(Cn2cnc3nc4c(cc3c2=O)CCCC4)c(C)o1,n
N#Cc1c(Cl)cccc1Oc1ccc(-c2ccn[nH]2)cc1,n
CCCS(=O)(=O)Nc1ccc(F)c(C(=O)c2c[nH]c3ncc(-c4ccc(Cl)cc4)cc23)c1F,-79
CCOC(=O)COc1nc2ccc(Cl)cc2c(-c2ccccc2)c1C(C)=O,n
CC(O)CNc1ncnc2scc(-c3ccccc3)c12 (configuration not stated),n
Cc1ccsc1CN(C)Cc1ccc(C(=O)Nc2cnn(C)c2)cc1,-84.2
CCCCc1ncc(-c2nccn2Cc2ccoc2)[nH]1,n
Cc1cc(C)n(Cc2nc(-c3ccc(NC(=O)c4ccc(C)c(F)c4)cc3)oc2C)n1,n
C[C@]12CC[C@@H]3c4ccc(O)cc4C[C@@H](CCCCCCCCCS(=O)CCCC(F)(F)C(F)(F)F)[C@H]3[C@@H]1CC[C@@H]2O (some centres not stated),-78
Cc1cccc(CN2CCC3(CCN(C(=O)N4CCCC4)C3)C2=O)c1 (configuration not stated),n
O=S(=O)(c1cccs1)N1CCCCN2[C@H](C1)[C@@H](c1ccc(/C=C/c3ccccc3)cc1)[C@@H]2CO,n
CC(C)CN1C(=O)N(C)C2(CCN(Cc3cccc4nccnc34)CC2)C1=O,n
COc1ccc(CN2C[C@@H]3CCN(C(=O)c4ccno4)CC[C@H]3S2(=O)=O)cc1,n
O=C1NCCN(S(=O)(=O)NCc2ccccc2)C1c1cccc(F)c1 (configuration not stated),n
Cc1ccc(C)c(C(=O)Nc2ccc(-c3nc(Cn4cc(C)cn4)c(C)o3)cc2)c1,n
Nc1c(NCc2ccccc2)c(=O)c1=O,n
COc1ccc(C2(C(=O)N3CCC(n4nc(-c5ccsc5)ccc4=O)CC3)CC2)cc1,-95
CC(Oc1ccccc1-c1ccccc1)C(=O)N(C)Cc1n[nH]c2c1CCCC2 (configuration not stated),n
COC(=O)c1sc(SC)c(S(=O)(=O)c2ccc(Cl)cc2)c1C,n
CCOCC1COCCC12CCN(C(=O)CCc1ccccc1)CC2 (configuration not stated),n
CC1(C)CC(=O)c2cc(-c3ccccc3)n(CC(=O)O)c2C1,n
CC(C)NC(=O)N1Cc2cc(C(=O)NC3CCC3)nc(-c3cccc(-c4cncnc4)c3)c2[C@@H]1CCO,n
CC(C)Oc1ccc(NC(=O)c2cc(-c3cnc(-c4cccnc4)nc3)cn2C)cc1,n
COc1ccc(-c2cnc3c(-c4cccc5ncccc45)cnn3c2)cc1,n
N#C[C@@H]1[C@H](c2ccc(-c3cccc(F)c3)cc2)[C@@H](CO)N1C(=O)NC1CCCC1,n
SMILES,Tgondii IFNg
Cc1cc(C)c(NC(=O)Cn2c(=O)cc(C(=O)N3CCOCC3)c3ccccc32)c(C)c1,n
COCCN1CC[C@@]2(CN(C3CCOC3)C[C@H]2c2ccccc2)C1=O (some centres not stated),n
COc1ccc(-c2nc(NCCCN3CCC(N4CCCCC4)CC3)c3ccccc3n2)cc1,n
CN1CC(=O)N(c2ccccc2)CC12CCN(CC1CCOCC1)C2 (configuration not stated),n
O=C(NCCc1csc(-c2cccc(F)c2)n1)c1ccccc1F,n
CCCNC(=O)N1CC2(CCN(S(=O)(=O)c3ccccc3)CC2)c2c(n(C)c3cc(OC)ccc23)[C@H]1CO,n
CCOc1ccc(-c2cc3c(=O)n(Cc4nc(-c5cccc(OC)c5OC)oc4C)ccn3n2)cc1,n
O=C(c1ccc(NCCc2ncc[nH]2)nc1)N1CCC(Cn2cccn2)CC1,n
O=C1CCc2cc(S(=O)(=O)NC3CCCCCC3)cc3c2N1CC3,n
COc1ccc(CC(=O)N2CCc3c([nH]c4ccccc34)C2c2ccc(SC)cc2)cc1 (configuration not stated),n
Cc1cc(Cl)ccc1C(=O)C1CCCN(C(=O)CCCc2cccs2)C1 (configuration not stated),n
CCN1CCO[C@H]2CN(C(=O)Cc3ccsc3)CC[C@@H]2C1,n
COc1ccc(-c2nc(NC(C)CCc3ccccc3)c3ccccc3n2)cc1 (configuration not stated),n
CCN(CC)S(=O)(=O)N1CCN(S(=O)(=O)c2c(C)n[nH]c2C)CC1,n
CC(=O)c1ccc2c(c1)N(CCCN1CCC(CCO)CC1)c1ccccc1S2,n
COc1ccc2nc(NC(=O)COc3cccc(C)c3)sc2c1,n
CCCC(NC(=O)C(C)N1C(=O)NC(C)(C)C1=O)c1cccs1 (configuration not stated),n
CC(C)(C)C(=O)N1CCC2(CC1)Nc1cccnc1NC2=NCc1ccccc1,n
COC(=O)C1=C(C)NC(C)=C(C(=O)O[C@@H]2CCCN(Cc3ccccc3)C2)[C@@H]1c1cccc([N+](=O)[O-])c1,n
Cc1ccc(NC(=O)C(C)Oc2cccc(C(F)(F)F)c2)c(-c2cc(C)[nH]n2)c1 (configuration not stated),n
Cc1ccc(C(=O)N2CCC(C(=O)NCCc3csc(-c4ccccc4)n3)CC2)cc1C,n
CCN1c2cc(C)ccc2-n2cccc2C12CCN(C(=O)Nc1ccc(C)cc1Cl)CC2,n
CN1CCCN(Cc2cnc3c(-c4ccccc4)cnn3c2)CC1,n
O=C(CCC1C(=O)Nc2ccccc21)NCc1cc(Cl)c2c(c1)OCCCO2 (configuration not stated),n
O=c1cc(N2CCNCC2)oc2c(-c3ccccc3)cccc12,-85!
SMILES,Tgondii IFNg
CC(=O)[C@@]1(O)CC[C@H]2[C@@H]3C[C@H](C)C4=CC(=O)CC[C@]4(C)[C@H]3CC[C@@]21C,n
COCCN(C)C(=O)C1CC2(CO1)CN(Cc1ccc(OC)cc1)c1ccccc12 (configuration not stated),n
O=S1(=O)N=C(Nc2cccc3ccccc23)c2ccccc21,n
CC(=O)c1ccccc1NC(=O)CCN1CCSCC1,n
Cc1cc(C)n(Cc2nc(-c3ccc(NC(=O)c4ccc(F)cc4)cc3)oc2C)n1,n
C[C@H](CO)N1C[C@H](C)[C@H](CN(C)S(=O)(=O)c2ccc([N+](=O)[O-])cc2)OCc2ccccc2-c2c(n(C)c3ccccc23)C1=O,-72.5
CC(=O)N1CCOC(CNC(=O)CCc2ccccc2O)C1 (configuration not stated),n
CCc1ccc(S(=O)(=O)NCCc2sc(-c3ccc(OC)cc3)nc2C)cc1,n
COc1ccc(C(=O)NCCc2csc(-c3ccc(F)cc3)n2)c(OC)c1,-97
c1cc(-c2cnn3cc(-c4ccc(N5CCNCC5)cc4)cnc23)c2cccnc2c1,-84
COc1cccc(CNC(=O)Cn2c(=O)ccc3cc(S(=O)(=O)N4CCC(C)CC4)ccc32)c1,-80
COc1ccc(S(=O)(=O)Nc2ccc3c(c2)C(=O)N([C@@H](C)CO)C[C@H](C)[C@H](CN(C)S(=O)(=O)c2ccc(Cl)cc2)OCCCC[C@@H](C)O3)cc1,-112
Cc1cccc(Cl)c1NC(=O)Cn1ncc2c(N3CCN(c4ccccn4)CC3)ncnc21,n
CN(C)c1cccc(C(=O)N2CCc3c([nH]c4ccccc34)C2c2ccccc2)c1 (configuration not stated),-111.3
COc1ccc(C(=O)NCCc2csc(-c3ccc(Cl)cc3)n2)cc1OC,n
COc1ccccc1N1CCN(C(=S)c2ccccc2OC(F)(F)F)CC1,n
CCCn1c(SCC(=O)N2CCCC2)nnc1C(C)C,n
COC(=O)c1c(NC(=O)C(C)C)sc2c1C(C(=O)OC)CC2 (configuration not stated),-94.2
Cc1ccc2[nH]c(=O)c(-c3nc(-c4ccc5c(c4)OCO5)no3)c(O)c2c1,n
COc1ccc(NC(=O)c2nnn(Cc3nc(-c4cccc(Cl)c4)oc3C)c2C)cc1,-110
CCN1c2cc(C)ccc2-n2cccc2C12CCN(S(=O)(=O)c1c(C)cc(C)cc1C)CC2,-118
C[C@@H]1CN([C@H](C)CO)S(=O)(=O)c2ccc(-c3ccc(F)cc3)cc2O[C@H]1CN(C)Cc1ccccc1C(=O)O,n
COc1ccc(-c2nc(CCNC(=O)c3ccccc3F)cs2)cc1,n
Cc1ccc(CN2CCc3ccc(=O)n(CC4CC4)c3CC2)o1,n
COc1cc(-c2cccc(-n3cccn3)c2)ccc1NC(C)=O,n
COc1ccc([C@H]2CN(C)C[C@@H]2CNc2nc(C)c(C(C)C)c(=O)[nH]2)cc1OC,n
